Screen size: about 5,500 compounds; about 2,000 (36%) were called active. Not shown: some 18% with an inconclusive outcome. Cut-off read from the data, not from the text of the source: active = normalized growth mostly below about 0.91 (no sharp cut-off); inconclusive = no clear call, values can overlap the other calls; inactive = mostly above about 0.92. This is one part of the list.
Experiment: chemical genetic growth profiling, strain panel (AID 1159580);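 note: tested at 20 µM; growth read once vehicle control cultures reached saturation at 30 °C; 1 = growth at the plate median or of vehicle wells; lower values mean less growth of the strain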
Details: S. cerevisiae deletion strains, growth OD

Measured: normalized growth

O=C(O)CC[C@@H](C(=O)O)N1C(=O)c2ccccc2C1=O
inactive: locus YAL040C, strain CLN3, hits give low values 0.987 | locus YCL061C, strain MRC1 (second series), hits give low values 1.01 | locus YDR150W, strain NUM1, hits give low values 1 | locus YDR363W, strain ESC2, hits give low values 0.987 | locus YER002W, strain NOP16, hits give low values 0.975 | locus YGR229C, strain SMI1, hits give low values 1 | locus YNL175C, strain NOP13, hits give low values 0.973 | locus YNL197C, strain WHI3, hits give low values 0.976 | locus YNL224C, strain SQS1, hits give low values 0.991 | locus YOR083W, strain WHI5 (second series), hits give low values 1.06

Source: PubChem BioAssay AID1159580 (chemical genetic matrix, 2015)
